Source: PubChem (National Center for Advancing Translational Sciences (NCATS))
An excerpt weighted towards active compounds, which were near 19% of everything screened.
IL1B secr inh = blocks inflammasome-driven IL-1 beta release. THP-1 LPS/ATP IL-1B secretion, AlphaLISA, 16 h; active compounds read low. activity change, % at 57.5 µM. hit rate 4.7% among 360,000; in the data active means activity change below about -50%; inconclusive means mostly about -30% to -49%
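Secreted IL-1B measured by AlphaLISA bead assay after 16 h compound exposure of THP-1 cells; compounds (final up to 57.5 uM) added 1 h before LPS (250 ng/mL) and ATP (1.25 mM) stimulation; lower signal means less secretion.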
TDP1 cell noCPT = qHTS for Inhibitors of human tyrosyl-DNA phosphodiesterase 1 (TDP1): qHTS in cells in absence of CPT; AID 686978, 2013; DT40 Tdp1-/- hTDP1 cells, no CPT, ATP luminescence, 48 h; hit rate 15% among 420,000; Potency, µM (top dose mostly 46.2 µM), for the others: top-dose activity change, negative = growth inhibition, actives largely listed as inhibitors; further: potency means the concentration at half of the fitted maximal effect; nearly all actives have a fitted effect of over 55% in size
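Cells were dispensed at 400 per well, compounds added by pin tool, plates incubated ≥48 hr at 37 °C, then CellTiter-Glo added for 30 min at room temperature before luminescence reading. Line: DT40 Tdp1-/- complemented with hTDP1; camptothecin omitted.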
HT1080NT lethal = kills 2HG-producing HT-1080-NT fibrosarcoma cells; HT-1080-NT fibrosarcoma viability, CellTiter-Glo ATP luminescence, 48 h; Potency, µM (top dose mostly 46.1 µM), for the others: at the highest dose activity, negative = less viability, actives largely listed as cytotoxic; hit rate 1.6% among 360,000;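 further: NT is the 2HG producing partner of a matched IDH1 knockdown line; potency means the concentration at half of the fitted maximal effect; 0% = DMSO-treated cells and -100% = media-only wells without cells; nearly all actives have a fitted effect of over 55% in size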
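Fibrosarcoma NT cells, 750 per well in 5% FBS RPMI, were exposed to compound for 48 hours. Viability: CellTiter-Glo luminescence.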
TDP1 cell CPT = DT40-hTDP1 cell growth loss with CPT; hit rate 12% among 420,000; Potency, µM (titrated, usually from 46.2 µM), without a hit: top-dose activity change, negative = growth inhibition, actives largely listed as inhibitors; chicken DT40 Tdp1-/-;hTDP1 cells + 20 nM CPT, ATP luminescence, 48 h; further: potency means the concentration at half of the fitted maximal effect; nearly all actives have a fitted effect of over 55% in size
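Chicken DT40 Tdp1-/- cells stably complemented with human TDP1 were seeded at 400 cells/well in medium containing 20 nM camptothecin, exposed to pin-transferred compounds, and grown at 37 °C for at least 48 hr. Viability was read as ATP luminescence.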
HT1080 IDH1KD tx = HT-1080 IDH1 knockdown cell toxicity (counter line) | hit rate 2% among 360,000 | Potency, µM (series often up to 46.1 µM), inactives show at the highest dose activity, negative = toxicity, usual class: cytotoxic | AID 686971 | HT-1080 IDH1 knockdown viability, ATP luminescence, 48 h;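 further: potency means the concentration at half of the fitted maximal effect; 0% = DMSO wells and -100% = cell-free medium wells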
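Viability of IDH1-knockdown HT-1080 fibrosarcoma cells was assessed by CellTiter-Glo after 48 h at 37 °C with titrated compound; concentration-effect curves were classified by fit quality and response size.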
An asterisk follows results filed as active; i = inactive; ? = inconclusive; / = no result shown. Unless noted, the call rests on the fitted dose curve; in most records, active means well fitted curve in the direction sought with a large enough effect; inconclusive means small, poorly fitted or top-dose-only effect, or another doubt; inactive means no such curve, though single readings can be large; an effect the other way counts as inactive or inconclusive. Unless noted, on the % scale 0 is the no-effect control and ±100 the full control effect.

SMILES	IL1B secr inh	TDP1 cell noCPT	HT1080NT lethal	TDP1 cell CPT	HT1080 IDH1KD tx
N#Cc1cccc2c1-c1ccccc1/C2=N/NC(N)=S	-57.6*	18.4µM*	6.51µM*	?	20.6µM*
O=C(NCC1CCN(Cc2ccccc2Cl)CC1)c1cc2ccc3cccnc3c2[nH]1	/	16.4µM*	/	?	/
Cc1ccc(-n2c(SCC(=O)Nc3c(C)cccc3C)nc(O)c(C)c2=O)cc1	/	-6.7%	/	1.5%	/
COCCn1c(SCC(=O)c2c(N)n(C3CC3)c(=O)[nH]c2=O)nc2ccccc21	26.1	1.7%	-15.7%	-2.0%	-18.4%
c1ccc(-c2ccccc2OCCOCCN2CCc3ccccc3C2)cc1	-75.1*	11.6µM*	?	?	?
COCCNC(=O)c1c(N)n(/N=C/c2cccs2)c2nc3ccccc3nc12	-2.9	16.4µM*	-7.9%	?	-13.1%
CCN(CC)c1nc(N)c([N+](=O)[O-])c(NCCO)n1	2.6	10.5%	-3.7%	-4.0%	0.5%
O=C(NCc1n[nH]c(=S)n1-c1cccc(Cl)c1)c1ccc(S(=O)(=O)N2CCCCC2)cc1	22.0	-0.1%	8.1%	-4.4%	5.4%
CCn1nnc2cc(C(=O)Nc3ccc(OC)cc3)ccc21	/	-10.0%	/	-18.6%	/
O=c1[nH]cnc2c1ccn2C1OC(CO)C(O)C1O (configuration not stated)	-13.4	0.146µM*	/	0.164µM*	/
CCC(Sc1nc2cc(OC)c(OC)cc2c(=O)n1CCc1ccc(S(N)(=O)=O)cc1)C(=O)NCCOC (configuration not stated)	-1.6	?	0.8%	-17.7%	2.9%
CS(=O)(=O)Nc1cc(C(=O)N2CCNC(=O)C2)c2c(c1)ncn2CCc1ccccc1	/	-14.6%	/	0.7%	/
CC1CCCC(C)N1C(=O)CSc1nnc(COc2ccccc2)n1-c1ccccc1 (configuration not stated)	-22.0	20.6µM*	-18.8%	?	-0.5%
Cc1ccccc1NC(=O)COC(=O)[C@@H]1CCCN1C(=O)c1cccs1	24.8	-1.9%	-0.8%	-4.3%	-3.2%
CCCCCC(=O)N(CN1C(=O)CCC1=O)c1ccccc1	17.5	-1.1%	-12.4%	2.2%	7.8%
CCCS(=O)(=O)c1nc(S(=O)(=O)c2ccc(C)cc2)c(N2CCN(CC)CC2)s1	?	-9.0%	9.7%	?	-3.3%
Cc1ccc(S(=O)(=O)Cc2ccc(C(=O)NCCc3ccc(Cl)cc3)o2)cc1	/	29.1µM*	/	16.4µM*	/
CCOc1ccc(NC(=O)Nc2nc(SCC)ns2)cc1	10.0	?	-26.3%	?	-19.2%
Cc1cccc2c1Sc1ccc(Cl)cc1CC2N1CCNCC1 (configuration not stated)	-98.5*	18.4µM*	23.1µM*	16.4µM*	?
CC(=O)Nc1cccc(NC(=O)C(=O)NCCc2sc(-c3ccccc3)nc2C)c1	/	1.16µM*	/	1.46µM*	/
CCn1c(=O)c2cc(C(=O)Nc3ccc(OC)cc3OC)sc2c2ccccc21	-3.6	-4.6%	5.4%	-13.3%	4.4%
CCOC(=O)C1CCN(C(=O)CN(c2ccc3c(c2)OCO3)S(C)(=O)=O)CC1	-7.2	-2.8%	10.8%	-2.1%	12.7%
COCCNC(=O)C1(C)CCCN(C(=O)c2cccc(C#N)c2)C1 (configuration not stated)	9.7	0.2%	18.0%	-0.3%	10.9%
Cc1cc(C)c2c(=O)n(CC(=O)NCCCN3CCN(c4ccccc4F)CC3)sc2n1	?	3.26µM*	?	4.61µM*	1.3%
CCOC(=O)c1cnc2ccc(C(=O)OC)cc2c1NCCCN1CCOCC1	-59.9*	?	-0.8%	?	12.5%
SMILES	IL1B secr inh	TDP1 cell noCPT	HT1080NT lethal	TDP1 cell CPT	HT1080 IDH1KD tx
CCc1ccc(OCC(=O)NC(NC(=S)Nc2ccccc2)C(Cl)(Cl)Cl)cc1 (configuration not stated)	?	?	16.4µM*	?	16.4µM*
COc1cccc(NS(=O)(=O)c2ccc3c(c2)CCCN3C(=O)C2CCC2)c1	/	?	/	23.1µM*	/
CCn1c(=O)c2cc(C(=O)NCCc3ccc(OC)c(OC)c3)sc2c2ccccc21	/	7.31µM*	/	8.2µM*	/
CC1(C)CC(=O)C2=C(C1)OC(N)=C(C#N)C2c1cn(-c2ccccc2)nc1-c1ccc(F)cc1 (configuration not stated)	?	?	?	14.6µM*	?
CCCn1c(=O)[nH]c(=O)c2c1nc(-c1ccc(OC)c(Br)c1)n2CCOC	58.7	-13.7%	5.4%	0.8%	5.8%
O=C(O)COc1ccccc1/C=N/NC(=O)Cc1csc(Nc2cccc(C(F)(F)F)c2)n1	-9.1	-7.6%	3.6%	3.2%	-0.3%
COc1cc(CNc2nc3ccccc3n2Cc2ccccc2)ccc1O	3.3	?	-1.0%	-29.7%	-8.8%
NC(=O)COc1ccc(-n2cnnn2)cc1	-2.7	5.3%	4.4%	-2.4%	0.9%
Cc1ccc(-c2cc(C(=O)O)n(Cc3ccccc3)n2)cc1	/	-11.1%	/	1.7%	/
CCOC(=O)C(=O)N1CCC(C(=O)OCC)CC1	/	-5.2%	16.5%	25.8%	19.3%
CC(C)C1N=C2c3ccccc3N=C(SCC(=O)NCc3ccc(F)cc3)N2C1=O (configuration not stated)	/	-20.3%	/	?	/
COc1ccc2nc(NC(=O)CSC3=NCCS3)sc2c1	-58.0*	?	-25.3%	?	?
CCC(C)(C)NC(=O)C(c1ccc(C)cc1)N(Cc1ccco1)C(=O)Cn1nnc2ccccc21 (configuration not stated)	30.8	-29.6%	?	-15.6%	?
CC1(c2nnnn2-c2ccc3c(c2)OCCO3)CCC(=O)N1CCc1ccc(O)cc1 (configuration not stated)	24.0	-28.2%	4.4%	-26.3%	10.8%
NC(=S)NN=C1c2ccccc2-c2c(F)c(F)c(F)c(F)c21	-111.0*	11.6µM*	-17.4%	7.31µM*	?
COc1cc(OC)cc(C(=O)N2CCC(C(=O)NCCc3ccccc3)CC2)c1	34.1	7.31µM*	0.8%	7.31µM*	1.1%
COc1ccccc1C(CC(=O)Nc1ccc(C)c(C)c1)c1ccc(OC(C)C)cc1 (configuration not stated)	5.7	20.6µM*	?	?	?
C/C=C(\C)C(=O)OC1[C@@H]2C=C3C4CC(=O)OC(c5ccoc5)[C@]4(C)CCC3[C@@](C)(C2=O)C(C(O)C(=O)OC)C1(C)C (some centres not stated)	/	-3.0%	/	10.9%	/
C[C@H](CO)N1C[C@H](C)[C@@H](CN(C)Cc2ccc(Cl)c(Cl)c2)Oc2c(NS(=O)(=O)c3ccc(F)cc3)cccc2C1=O	-82.2*	23.1µM*	?	?	?
CCC(Sc1ccccn1)C(=O)Nc1cccc([N+](=O)[O-])c1 (configuration not stated)	0.0	?	-6.1%	-11.7%	-10.9%
CCCOc1ccc(C(=O)C(CN2CCCC2)c2ccccc2)cc1 (configuration not stated)	-102.6*	5.17µM*	8.2µM*	3.66µM*	6.51µM*
